Lmaj promast: Leishmania major promastigote growth inhibition. Leishmania major promastigotes, resazurin fluorescence viability. inhibition, % at 10 µM. hit rate 9% among 200,000. AID 1063; in the data active = inhibition above about 50%;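 also: promastigotes grown with compound for 44 hours at 28 °C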
PTEN del growth: PTEN-deleted cell growth suppression; hit rate 1.2% among 140,000; viability, % at 10 µM; AID 827; HCT116 PTEN-null viability, CellTiter-Glo, 60 h; stronger effect = lower value;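 active = viability at or below a set limit, 4 SD under the median of all tested compounds, cut at about 3.7% in these data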;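 also: PTEN knockout HCT116 line with beta catenin targeted HCT116 as companion control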
INS promoter inh: TRM-6 insulin promoter activity inhibition | hit rate 0.9% among 130,000 | TRM-6 cells (human fetal islet line), insulin promoter-eGFP reporter, imaging; reporter expression induced with tamoxifen | AID 1273 | inhibition, % at 2 µM;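 active = inhibition above the mean plus 3 SD, with well images judged a real hit on visual review, cut at about 60% in these data, passing the limit was not always enough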
Ins promoter up: MIN6 insulin promoter up-regulation; hit rate 0.3% among 190,000; z-score at 5 µM; AID 1625; MIN6 insulin promoter-GFP reporter, high-content imaging; stronger effect = higher value;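 active = z-score above 3 at 5 µM with at least 500 cells counted in the well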
Autophagy HCS: modulators of autophagy. MEF GFP-LC3 puncta imaging; test concentration mostly 10 µM. calls only at 10 µM (by protocol). hit rate 0.98% among 190,000;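 active = percentage of spot-positive cells more than 3 SD above its plate mean, without a fluorescence outlier flag or 80% toxicity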;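 also: spot-positive cell cutoff set from DMSO-treated cells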
HCT116 bCat-KO: beta-catenin-lacking colon tumor cell growth suppression. HCT116 beta-catenin knockout viability, CellTiter-Glo, 60 h; stronger effect = lower value. hit rate 1.5% among 140,000. viability, % at 10 µM;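 active = viability at or under a set limit, the compound median less 4 SD, cut at about 6% in these data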;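 also: 0% = Hyamine 1622 control at 20 µM and 100% = untreated cell control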
An asterisk follows results filed as active. In the library only some 9.6% were active in any assay of this set; here they are far more common.

How did COc1ccc(NS(=O)(=O)c2cc(C)ccc2OC)cc1OC do in these assays?
Lmaj promast: -2.0; PTEN del growth: 95.6; INS promoter inh: -33.3; Ins promoter up: -0.78; Autophagy HCS: inactive; HCT116 bCat-KO: 93.8

How did CCNC(=O)NC(=O)C(C)OC(=O)c1oc2ccccc2c1CSC1CCCCC1 (centres undefined) do in these assays?
Lmaj promast: 71.8*; PTEN del growth: 60.6; INS promoter inh: 22.1; Ins promoter up: 0.97; Autophagy HCS: inactive; HCT116 bCat-KO: 60.3

How did Cc1[nH]c2ccccc2c1C(=O)C(=O)N1CCCc2ccccc21 do in these assays?
Lmaj promast: 6.3; PTEN del growth: 44.5; Ins promoter up: 2.75; Autophagy HCS: inactive; HCT116 bCat-KO: 59.6

How did CSCCC(NS(=O)(=O)c1ccc(Cl)cc1)C(=O)OCc1cccc(Cl)c1 (centres undefined) do in these assays?
Lmaj promast: 96.9*; PTEN del growth: 93.5; INS promoter inh: -17.9; Ins promoter up: -0.39; Autophagy HCS: inactive; HCT116 bCat-KO: 86.2

How did Cc1nn(-c2cc(N3CCCCC3)ccc2[N+](=O)[O-])c(=O)c2ccccc12 do in these assays?
Lmaj promast: 21.3; PTEN del growth: 72.0; INS promoter inh: -71.4; Autophagy HCS: inactive; HCT116 bCat-KO: 88.9

What do the screens show for `O=C(NCC(c1cccnc1)N1CCN(c2ccc(F)cc2)CC1)c1ccc2c(c1)OCO2` (centres undefined)?
Lmaj promast: 95.0*; PTEN del growth: 84.8; INS promoter inh: 17.1; Ins promoter up: -0.1; Autophagy HCS: inactive; HCT116 bCat-KO: 80.8

How did COc1ccc(OC)c(NC(=S)N2CCN(C/C=C/c3ccccc3)CC2)c1 do in these assays?
Lmaj promast: 29.0; PTEN del growth: 80.7; INS promoter inh: 14.3; Ins promoter up: -0.06; Autophagy HCS: inactive; HCT116 bCat-KO: 80.1

What do the screens show for `O=C1Nc2ccccc2N=C(c2ccccc2)C1Br` (centres undefined)?
Lmaj promast: -5.5; Ins promoter up: 0.29; Autophagy HCS: inactive

How did O=C(N/N=C\c1cn(-c2ccccc2)nc1-c1ccccc1)c1ccc(Br)o1 do in these assays?
Lmaj promast: 47.9; PTEN del growth: 6.6; INS promoter inh: -73.3; Ins promoter up: 3.24*; Autophagy HCS: inactive; HCT116 bCat-KO: 7.1

How did C=CCn1c(SCC(=O)c2[nH]c(C)c(C(=O)OCC)c2C)nc2scc(-c3ccc(OC)cc3)c2c1=O do in these assays?
Lmaj promast: -3.4; PTEN del growth: 1.6*; INS promoter inh: -180.0; Ins promoter up: 0.37; Autophagy HCS: inactive; HCT116 bCat-KO: 1.7*

Results for CCCOC(=O)c1ccc(Oc2c(-c3ccc(OC)cc3O)n[nH]c2C)cc1 ?
Lmaj promast: 11.8; PTEN del growth: 13.0; INS promoter inh: 33.3; Ins promoter up: -0.09; Autophagy HCS: inactive; HCT116 bCat-KO: 3.5*

Results for O=[N+]([O-])c1ccc(Nc2nc(NCCO)nc(N3CCCC3)n2)cc1 ?
Lmaj promast: 45.4; Ins promoter up: -1.93; Autophagy HCS: inactive

Results for O=C1CCC(=O)N1c1ccc(NCCc2cccc(F)c2)c([N+](=O)[O-])c1 ?
Lmaj promast: -5.8; INS promoter inh: 5.9; Ins promoter up: -0.55; Autophagy HCS: inactive

Results for COc1ccc(Nc2ncnc3c2cnn3-c2ccccc2)cc1OC ?
Lmaj promast: 1.7; PTEN del growth: 101.8; Ins promoter up: 1.52; HCT116 bCat-KO: 91.5

How did COc1cc(NCCCCCCCN)c2ncccc2c1 do in these assays?
Lmaj promast: 100.3*; PTEN del growth: 2.3*; INS promoter inh: 14.3; Autophagy HCS: inactive; HCT116 bCat-KO: 1.7*

Results for O=C(O)c1cccc(Nc2nc(C(F)(F)F)nc3ccccc23)c1 ?
Lmaj promast: 0.9; INS promoter inh: 0.0; Ins promoter up: 0.59; Autophagy HCS: inactive

What do the screens show for `CCOC(=O)CC(NC(=O)c1ccco1)c1ccc(OC)cc1` (centres undefined)?
Lmaj promast: -3.8; PTEN del growth: 104.6; INS promoter inh: -30.0; Ins promoter up: 0.7; Autophagy HCS: inactive; HCT116 bCat-KO: 99.5

Results for O=C(NCCc1ccccc1)c1c(F)cccc1F ?
Lmaj promast: -0.7; Ins promoter up: -0.29; Autophagy HCS: inactive

Results for Cc1[nH]c(=S)[nH]c(=O)c1Cc1ccccc1 ?
Lmaj promast: -4.7; PTEN del growth: 101.1; Ins promoter up: 0.12; Autophagy HCS: inactive; HCT116 bCat-KO: 94.2

Results for CS(=O)(=O)NCC(c1cccnc1)N1CCN(c2ccccc2F)CC1 (centres undefined) ?
Ins promoter up: -0.09

What do the screens show for `CCN(CC)Cc1c(O)ccc2occ(C(=O)c3ccc(OC)cc3)c12`?
Lmaj promast: 87.8*; PTEN del growth: 56.2; INS promoter inh: -104.7; Ins promoter up: -1.27; Autophagy HCS: inactive; HCT116 bCat-KO: 50.0

What do the screens show for `CN(C)c1ccc(N=c2sc3ccccc3n2C)cc1`?
Lmaj promast: 98.3*; PTEN del growth: 91.7; INS promoter inh: 13.0; Autophagy HCS: inactive; HCT116 bCat-KO: 99.7

What do the screens show for `O=C(Nc1nccs1)c1ccc(N2C(=O)[C@@H]3[C@H](C2=O)[C@H]2C=C[C@@H]3C2)cc1`?
Ins promoter up: -0.12

How did C#Cc1ccc([C@@H]2C=C(C(=O)NCc3ccccc3)O[C@H](OCC)[C@H]2CCCO)cc1 do in these assays?
Lmaj promast: 2.1; Autophagy HCS: inactive

How did O=S(=O)(c1ccc(OCC(O)CN2CCc3ccccc3C2)cc1)N1CCOCC1 (centres undefined) do in these assays?
Lmaj promast: 61.6*; PTEN del growth: 103.6; INS promoter inh: 23.7; Ins promoter up: -0.26; Autophagy HCS: inactive; HCT116 bCat-KO: 93.5

What do the screens show for `CCOC(=O)Cc1csc(NC(=O)CSc2nc(N)c3c(C)c(C)sc3n2)n1`?
Lmaj promast: -2.6; PTEN del growth: 96.6; INS promoter inh: 100.0*; Autophagy HCS: inactive; HCT116 bCat-KO: 87.4

What do the screens show for `Nc1cc(=O)[nH]c(=S)n1-c1cccc(C(F)(F)F)c1`?
Lmaj promast: 0.2; PTEN del growth: 92.3; INS promoter inh: 60.0*; Ins promoter up: 1.37; Autophagy HCS: inactive; HCT116 bCat-KO: 97.5

How did CCCCn1c(O)c(N=Nc2ccccn2)c2ccccc21 do in these assays?
Lmaj promast: 65.8*; PTEN del growth: 81.8; INS promoter inh: -6.5; Ins promoter up: -0.35; Autophagy HCS: inactive; HCT116 bCat-KO: 82.8

How did Cc1ccc(C(=O)/C=C/c2ccccc2[N+](=O)[O-])cc1 do in these assays?
Lmaj promast: 42.4; Ins promoter up: -0.04; Autophagy HCS: inactive

What do the screens show for `O=C(Nc1nccs1)c1cccc(N2C(=O)C3C4C=CC(C4)C3C2=O)c1` (centres undefined)?
Lmaj promast: 51.4*; PTEN del growth: 93.0; INS promoter inh: -59.5; Ins promoter up: -0.41; Autophagy HCS: inactive; HCT116 bCat-KO: 92.3

What do the screens show for `Cc1cc(C(=O)c2ccc(Cl)cc2)c(NC(=O)CCl)s1`?
Lmaj promast: 28.0; PTEN del growth: 1.8*; INS promoter inh: 26.7; Ins promoter up: -0.37; Autophagy HCS: inactive; HCT116 bCat-KO: 4.2*

Bioassay records as filed in PubChem.
